Sampled rows, rich in hits. Any-hit rate of the full collection: about 1.1%.
AmpC inh detg: qHTS Inhibitors of AmpC Beta-Lactamase (assay with detergent). P00811. AmpC hydrolysis of nitrocefin, absorbance 480 nm, 0.01% Triton. Potency, µM (doses to about 114 µM), for inactives: at the top dose activity change, negative = inhibition, usual class: inhibitors. 370,000 compounds, 0.041% hits. AID 485294, 2010;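 note: 0% = no-compound wells and -100% = no-enzyme wells; nearly all actives have a fitted effect of over 25% in size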
Target sequence (P00811 whole entry, looked up): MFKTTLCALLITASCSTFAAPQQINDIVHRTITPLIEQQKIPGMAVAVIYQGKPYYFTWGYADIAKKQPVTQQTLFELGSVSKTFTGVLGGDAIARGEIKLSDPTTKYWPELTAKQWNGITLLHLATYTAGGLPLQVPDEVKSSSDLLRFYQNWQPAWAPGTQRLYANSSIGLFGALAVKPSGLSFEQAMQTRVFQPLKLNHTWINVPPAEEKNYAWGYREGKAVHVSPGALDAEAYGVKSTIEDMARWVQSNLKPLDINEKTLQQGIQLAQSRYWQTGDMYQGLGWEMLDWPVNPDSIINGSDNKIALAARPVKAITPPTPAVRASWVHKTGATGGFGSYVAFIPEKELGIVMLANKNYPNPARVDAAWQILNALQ
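AmpC (5.3 nM in the dispensed reagent) in 20 mM phosphate pH 7.0 with 0.01% (detergent screen) or 0.0001% Triton X-100 was preincubated with compounds for 15 min at room temperature. Nitrocefin was then added from an 800 uM solution, and hydrolysis was followed at 480 nm.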
AMA1-RON2 inh: qHTS for Inhibitors of AMA1-RON; Towards Development of Antimalarial Drug Lead: Primary Screen; Plasmodium falciparum AMA1 (3D7) - RON2 peptide interaction; AlphaScreen AMA1-biotinylated RON2 peptide binding; Potency, µM (top dose mostly 58.2 µM), without a hit: at the top dose activity change, negative = inhibition, actives largely listed as inhibitors; 360,000 compounds, 0.2% hits;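 note: 0% = vehicle wells and -100% = peptide control; nearly all actives have a fitted effect of over 45% in size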
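AMA1 (3D7) with his tag at 25 nM final met compounds first, then biotinylated RON2 peptide at 25 nM; detection used donor plus acceptor beads, 10 µg/mL apiece, read by AlphaScreen after 30 min at room temperature.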
Giardia FBPA inh: qHTS Assay for Inhibitors of Fructose-1,6-bisphosphate Aldolase from Giardia Lamblia | A8B2U2 | purified Giardia FBPA | Potency, µM (highest dose often 59.6 µM), for inactives: top-dose activity, negative = inhibition, hits mostly inhibitors | 290,000 compounds, 0.71% hits | AID 2451, 2010; note: nearly all actives have a fitted effect of over 55% in size
Target sequence (A8B2U2 whole entry, looked up): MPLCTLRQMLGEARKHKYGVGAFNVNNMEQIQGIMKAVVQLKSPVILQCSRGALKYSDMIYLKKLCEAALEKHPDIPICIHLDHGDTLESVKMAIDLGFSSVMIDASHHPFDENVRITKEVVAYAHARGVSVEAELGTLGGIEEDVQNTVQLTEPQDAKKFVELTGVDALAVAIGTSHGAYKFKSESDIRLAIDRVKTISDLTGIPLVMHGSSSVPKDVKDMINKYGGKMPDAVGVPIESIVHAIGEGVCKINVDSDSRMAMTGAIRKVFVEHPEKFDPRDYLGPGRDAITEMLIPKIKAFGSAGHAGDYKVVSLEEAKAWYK
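40 nM FBPA preincubated 10 min at RT with compound (up to 57.5 uM final), then substrate plus GAPDH/TPI/NAD/arsenate coupling and diaphorase/resazurin added. Fluorescence read after 20 min at RT, 525/598 nm.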
AmpC no deterg: qHTS Inhibitors of AmpC Beta-Lactamase (assay without detergent). P00811. 330,000 compounds, 0.52% hits. AmpC nitrocefin hydrolysis, absorbance 480 nm, 0.0001% Triton. Potency, µM (titrated, usually from 57.1 µM), inactives show at the top dose activity change, negative = inhibition, most hits filed as inhibitors. AID 485341, 2010;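 note: plate controls were no compound for no effect and no enzyme for full effect; nearly all actives have a fitted effect of over 20% in size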
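20 mM phosphate pH 7.0 + 0.01% (detergent screen) or 0.0001% Triton X-100; 5.3 nM AmpC reagent; cpd preinc 15 min RT; nitrocefin (800 uM stock) to start; A480 q20 s × 4 min; Activity was normalised to no-enzyme and no-compound control wells.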
* = called active by the depositor; ? = inconclusive; · = no result shown; [ ] = dose if it differs, or a comment. Calls come from the whole dose curve; as a rule, active = well fitted curve in the direction sought with a large enough effect; inconclusive = small, poorly fitted or top-dose-only effect, or another doubt; inactive = no such curve, though single readings can be large; an effect the other way counts as inactive or inconclusive. Unless noted, % is set by controls: 0 for no effect and ±100 for the full control effect; potency is the fitted concentration of half-maximal effect.

SMILES | AmpC inh detg | AMA1-RON2 inh | Giardia FBPA inh | AmpC no deterg
CCOC1=C2CN(S(=O)(=O)c3ccc(C)cc3)[C@H](c3ccccc3)C[C@@H]2N(S(=O)(=O)c2ccccc2C)[C@H](c2ccccc2)C1 | · | -7.7% | · | ·
Cc1cc(C)c2c(=O)n(CC(=O)NCCCN3CCOCC3)sc2n1 | 44.7µM* | 17.8% | -19.0% | 14.1µM*
Cc1ccc(N(C)C(=O)N2CCN(c3ccccn3)CC2)cc1 | ? | -2.3% | -3.3% | 10µM*
O=c1c2c3c(sc2[nH]c(=S)n1Cc1ccco1)CCC3 | 3.1% | 109.4% | -20.5% | 20µM*
COc1cc(NS(=O)(=O)c2cccc([N+](=O)[O-])c2)c2ncccc2c1 | · | · | 15.8µM* | ·
COC(=O)[C@@]1(Cc2ccc(F)cc2)[C@H]2c3cc(C(=O)N(C)C)n(CCc4c[nH]c5ccc(O)cc45)c3C[C@H]2CN1C(=O)c1ccccc1 | · | -10.1% | · | ·
Cc1cccc(N2CCN(C(=O)Cn3sc4nc(C)cc(C)c4c3=O)CC2C)c1 (centres undefined) | 50.1µM* | -4.0% | -19.1% | -15.8%
O=C(Nc1cccc(OC(F)(F)F)c1)C1Cc2c(-c3ccccc3Oc3ccccc3)ccnc2O1 (centres undefined) | · | -9.2% | · | ·
O=C(Nc1c(-c2ccccc2)[nH][nH]c1=O)c1ccc(Br)cc1 | · | 9.3% | · | ·
CCOc1ccc(NC(=O)CN2CC(c3ccccc3)CC2=O)cc1 (centres undefined) | -15.1% | -1.1% | -0.3% | 2.51µM*
COC(=O)c1cc2c(cc1NC(=O)c1c(C)nn(-c3ccc(C)cc3)c1-n1cccc1)OCO2 | 27.3% | · | · | ·
CN(C)c1ccc(NC(=O)Nc2ccc3c(c2)c(=O)n(C)n3-c2ccccc2)cc1 | · | 20µM* | · | ·
COc1ccc2ccccc2c1/C=N/NC(=O)c1ccccc1F | ? | 10.1% | -22.7% | -26.9%
COc1cc2cc(C(=O)N3CCOCC3)cc(-c3ccc(C)cc3)c2cc1OC | -3.1% | 0.0% | 4.7% | 208.8%
O=C(NCCCN1CCOCC1)c1cc(S(=O)(=O)N2CCCCC2)ccc1Cl | · | -6.9% | · | ·
Cc1c(C(=O)NCCSCc2c(Cl)cccc2Cl)cccc1[N+](=O)[O-] | 0.4% | -6.9% | -0.2% | -23.9%
COCc1nnc(NC(=O)c2ccc(S(=O)(=O)N(C)c3ccccc3)cc2)o1 | ? | 50.1% | 8.7% | 39.8µM*
COc1cc(C(O)c2nc(-c3cc(F)cc(F)c3)cs2)ccc1F (centres undefined) | · | 5.1% | · | ·
Cc1ccccc1C(=O)OC1OC(=O)C(Cl)=C1N1CCOCC1 (centres undefined) | 3.98µM* | 0.0% | -0.4% | 2.82µM*
CC(=O)Nc1ccc(S(=O)(=O)Nc2ccc(S(=O)(=O)N3CCCCCC3)cc2)cc1 | -7.1% | -3.0% | 24.1% | 20µM*
O=C1NC(Cc2ccc(O)cc2)c2nc3ccc(F)cc3c(=O)n2-c2ncccc21 (centres undefined) | · | 0.5% | · | ·
O=C(NCCc1csc(-c2cccnc2)n1)c1cccc2ccccc12 | ? | -2.1% | 3.2% | -14.5%
CN(C)c1ccc(NC(=O)Nc2ccc3c(c2)nnn3C)cc1 | ? | -5.2% | -5.5% | -11.4%
COc1ccc(CCn2c(SCC(=O)Nc3cc(C)on3)nc3ccsc3c2=O)cc1OC | -1.2% | -17.2% | -1.1% | 0.316µM*
CCc1ccc(S(=O)(=O)NCCc2csc(-c3cccnc3)n2)s1 | 2.6% | 12.0% | -1.1% | 35.5µM*
SMILES | AmpC inh detg | AMA1-RON2 inh | Giardia FBPA inh | AmpC no deterg
O=C(O)C1(C(=O)O)CCC1.[NH2-].[NH2-].[Pt+2] | · | · | 14.1µM* | ·
COc1ccc2[nH]c3c(=O)n(CCc4ccccc4)cnc3c2c1 | 0.1% | -1.8% | 2.5% | -6.5%
CC1CCCCN1c1nnc(NC(=O)c2cc(-c3ccc(Br)cc3)on2)s1 (centres undefined) | ? | 108.8% | 20.4% | 39.8µM*
O=[N+]([O-])c1ccc(N/N=C/c2cccc(O)c2)cc1 | -2.4% | -8.3% | 6.4% | -45.8%
O=c1[nH]c(NC2CCCCC2)c([N+](=O)[O-])c(=O)[nH]1 | 89.1µM* | -5.6% | 8.2% | -12.8%
CC1(C)C2CC=C(/C=N/NC(=O)c3ccccc3O)C1C2 (centres undefined) | -9.6% | ? | -1.0% | 11.2µM*
NC1=C(Cl)C(=O)c2ccccc2C1=O | · | 2.3% | · | ·
CNC(=O)C[C@H]1C(=O)N(CCc2ccccc2)C[C@@H]1CSC | · | -2.5% | · | ·
CSc1ccccc1NC(=O)c1cc(CC(C)C)on1 | 4.3% | 36.6% | 0.1% | 10µM*
COc1cc(-c2nc(-c3ccc4c(c3)[nH]c(=O)n4C)no2)cc(OC)c1OC | 4.4% | · | · | ·
Cc1c(C(=O)NCCSCc2ccccc2Cl)cccc1[N+](=O)[O-] | -2.2% | -15.7% | -4.2% | 0.251µM*
CCCCOc1ccc(CNC(=O)c2ccc(NC(=O)N3CCSc4ncccc43)cc2)cc1 | 21.3% | · | · | ·
O=C1C=C(N(CCO)Cc2ccccc2)c2ccccc2C1=O | -7.2% | -1.2% | 0.354µM* | -43.7%
Cc1ccc2c(c1C)NC(C(=O)O)C1CC=CC21 (centres undefined) | ? | 11.9µM* | -25.7% | -46.8%
CCN(CC)C(=O)c1ccc2c(c1)C1C=CCC1C(C(=O)O)N2 (centres undefined) | -4.6% | 12.6µM* | ? | -17.8%
COc1cc(N(C)C)cc(CN(C)CCc2ccc([N+](=O)[O-])cc2)c1O | · | · | 7.92µM* | ·
C=CCOc1ccccc1CNc1ccc2c(c1)OCCO2 | -4.8% | -25.1% | ? | -6.0%
CC(=O)Nc1ccc(S(=O)(=O)N2CCN(S(=O)(=O)N3CCCCC3)CC2)cc1 | 1.1% | 7.2% | 15.6% | 0.5%
O=C(CN1c2ccccc2Sc2ccccc21)NNC(=S)Nc1ccc(Cl)cc1Cl | -8.1% | 20.0% | 5.6% | 15.8µM*
O=C(CN1CCCCC1)Nc1cccc(-n2cnnn2)c1 | 0.9% | -0.9% | -0.1% | 0.141µM*
COc1ccc(Br)cc1CNC(=O)Cn1ncn2nc(-c3cccs3)cc2c1=O | -4.3% | · | · | ·
CCOC(=O)c1ccc2c(c1)C1C=CCC1C(C(=O)O)N2 (centres undefined) | ? | · | ? | -45.9%
COc1ccc(C)cc1NC(=O)CSc1ccc(-c2ccccn2)nn1 | -8.2% | 20µM* | · | -1.1%
O=[N+]([O-])c1ccc(COc2cccc(CNc3ccc(F)cc3)c2)cc1 | 3.3% | -28.7% | -5.8% | -2.6%
CC1CCc2nn(CC(=O)NCCC3=CCCCC3)cc2C1 (centres undefined) | ? | 5.5% | 1.1% | 0.562µM*
